Source: PubChem BioAssay (Tox21)
Where “and” joins values, the source holds several entries; their conditions need not be identical. Identical values can stand only once. Results filed as inconclusive are left out. A structure can be active in one record and inactive in another. Calls of active or inactive are those of the source. Unless noted, calls come from the whole dose curve; as a rule, active = well fitted curve in the direction sought with a large enough effect in the repeat runs; inconclusive = weak or mixed curves; inactive = no such curve, though single readings can be large; an effect the other way counts as inactive or inconclusive.

Assays:
[1] = qHTS assay to identify small molecule agonists of H2AX (AID 1224845; active = well fitted activation curve with a large enough effect in the signal ratio in the repeat runs, not every such curve was filed as active; the % refers to the signal ratio; note: potency is the fitted concentration of half-maximal effect)
Outline: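 Wild-type CHO-K1 cells, plated overnight, exposed 3hr at 37C to 15 concentrations (0.76% DMSO final). Lysed, then HTRF anti-pH2AX (S139) cryptate and anti-H2AX-d2 antibodies, 24 hr room temperature; 665/620 nm emission read.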

[2] = qHTS assay to identify small molecule agonists of the hypoxia (HIF-1) signaling pathway (AID 1224846; active = well fitted activation curve with a large enough effect in the signal ratio in the repeat runs, not every such curve was filed as active; the % refers to the signal ratio)
Outline: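 Steps: seed ME-180 HRE-bla cells (2,000/well, 0.5% dialyzed FBS); incubate 5 hrs at 37C; pin-transfer compounds or DMSO; incubate 17 hrs; add LiveBLAzer B/G substrate CCF4-AM; measure reporter activation by FRET.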

[3] = qHTS assay to identify small molecule agonists of H2AX - cell viability counter screen (AID 1224847; calls by dose curve; note: nearly all actives have a fitted effect of over 30% in size; note: potency is the fitted concentration of half-maximal effect)
Outline: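 Viability of CHO-K1 (wild type) cells after 3 hr compound exposure was measured by CellTiter-Glo luminescence.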

[4] = qHTS assay to identify small molecule antagonists of the estrogen related receptor (ERR) signaling pathway from Tox21 library (AID 1224848); note: nearly all actives have a fitted effect of over 50% in size; note: potency is the fitted concentration of half-maximal effect
Outline: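 Luminescent reporter read-out (ONE-Glo) from NTP's ERR cell line after 18 h treatment at 37 C with DMSO-dissolved Tox21 compounds; cells pre-plated 6 h beforehand at 2,000 per well.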

[5] = qHTS assay to identify small molecule agonists of the estrogen related receptor (ERR) signaling pathway from Tox21 library (AID 1224849; calls by dose curve; note: nearly all actives have a fitted effect of over 15% in size); conditions: ERR reporter cell line, ONE-Glo luciferase, 18 h
Outline: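 Agonist signal is luciferase luminescence from an ERR reporter cell line treated 18 h at 37 C with DMSO-dissolved compounds, read 30 min after ONE-Glo addition at room temperature.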

[6] = qHTS RealTime-Glo MT Cell Viability Assay in HepG2 cells - 24 hour (AID 1224867); note: nearly all actives have a fitted effect of over 50% in size; note: potency is the fitted concentration of half-maximal effect
Outline: (§1)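 Viability was tracked continuously by NanoLuc luminescence from prosubstrate reduced by living HepG2 cells, at successive time points over 40 h of compound exposure. Cells with reagent were preincubated 5 h at 37 °C before compound addition.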

[7] = A CellTox Green Cytotoxicity Assay to monitor cytotoxicity in HEK293 cells - 0 hour (AID 1224869); note: nearly all actives have a fitted effect of over 50% in size
Outline: (§2)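 Cytotoxicity was tracked continuously in HEK293 cells by a DNA-binding dye excluded from viable cells. Compounds were transferred in DMSO 5 h after seeding; fluorescence was recorded at intervals up to 40 h.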

[8] = qHTS RealTime-Glo MT Cell Viability Assay in HepG2 cells - 40 hour (AID 1224870); note: nearly all actives have a fitted effect of over 50% in size; note: potency is the fitted concentration of half-maximal effect
Outline: (§3)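 HepG2 cells (600/well) mixed with RealTime-Glo MT reagent, settled 5 h at 37 C/5% CO2 before compound addition. Nonlytic NanoLuc luminescence from viable-cell prosubstrate reduction read repeatedly during 40 h treatment at 37 C.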

[9] = A CellTox Green Cytotoxicity Assay to monitor cytotoxicity in HEK293 cells - 40 hour (AID 1224871); note: nearly all actives have a fitted effect of over 45% in size; note: potency is the fitted concentration of half-maximal effect
Outline: as §2

[10] = A CellTox Green Cytotoxicity Assay to monitor cytotoxicity in HEK293 cells - 24 hour (AID 1224875); note: nearly all actives have a fitted effect of over 45% in size; note: potency is the fitted concentration of half-maximal effect
Outline: as §2

[11] = A CellTox Green Cytotoxicity Assay to monitor cytotoxicity in HepG2 cells - 16 hour (AID 1224876); note: nearly all actives have a fitted effect of over 45% in size; note: potency is the fitted concentration of half-maximal effect
Outline: (§4)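 Real-time, homogeneous cytotoxicity readout: dead-cell DNA staining by CellTox Green in HepG2 monolayers, fluorescence measured at timed intervals up to 40 h of continuous compound exposure.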

[12] = qHTS RealTime-Glo MT Cell Viability Assay in HepG2 cells - 32 hour (AID 1224877); note: nearly all actives have a fitted effect of over 55% in size; note: potency is the fitted concentration of half-maximal effect
Outline: as §1

[13] = A CellTox Green Cytotoxicity Assay to monitor cytotoxicity in HepG2 cells - 24 hour (AID 1224878); note: nearly all actives have a fitted effect of over 45% in size; note: potency is the fitted concentration of half-maximal effect
Outline: as §4

[14] = A CellTox Green Cytotoxicity Assay to monitor cytotoxicity in HepG2 cells - 40 hour (AID 1224879); note: nearly all actives have a fitted effect of over 40% in size; note: potency is the fitted concentration of half-maximal effect
Outline: as §4

[15] = qHTS RealTime-Glo MT Cell Viability Assay in HEK293 cells - 0 hour (AID 1224880)
Outline: (§5)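 Nonlytic bioluminescent viability monitoring. HEK293 at 600 cells/well with reagent; 5 h settle; compound transfer by pintool; plates held at 37 C and read at set time points.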

[16] = A CellTox Green Cytotoxicity Assay to monitor cytotoxicity in HEK293 cells - 32 hour (AID 1224881); note: nearly all actives have a fitted effect of over 40% in size; note: potency is the fitted concentration of half-maximal effect
Outline: as §2

[17] = qHTS RealTime-Glo MT Cell Viability Assay in HEK293 cells - 32 hour (AID 1224868); note: nearly all actives have a fitted effect of over 50% in size; note: potency is the fitted concentration of half-maximal effect
Outline: (§6)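 Viability tracked continuously by luminescence as live cells reduce a prosubstrate for NanoLuc; HEK293 cells preincubated 5 h, compound-treated at 37 C, and read at 0, 8, 16, 24, 32 and 40 h.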

[18] = qHTS RealTime-Glo MT Cell Viability Assay in HEK293 cells - 16 hour (AID 1224872); note: nearly all actives have a fitted effect of over 50% in size; note: potency is the fitted concentration of half-maximal effect
Outline: as §6

[19] = qHTS RealTime-Glo MT Cell Viability Assay in HepG2 cells - 8 hour (AID 1224873); note: nearly all actives have a fitted effect of over 55% in size; note: potency is the fitted concentration of half-maximal effect
Outline: as §3

[20] = qHTS RealTime-Glo MT Cell Viability Assay in HEK293 cells - 40 hour (AID 1224874); conditions: RealTime-Glo luminescence; max response: stronger effect = lower value; note: nearly all actives have a fitted effect of over 50% in size; note: potency is the fitted concentration of half-maximal effect
Outline: as §5
% is set by controls: 0 for no effect and ±100 for the full control effect.

Cc1cccc(N=Nc2ccc(N(C)C)cc2)c1
active: Potency [3] 101 µM | activity change, positive = activation ([5]; at 92.4 µM (top of the series)) 234% and 86.9%
inactive: Potency [1] | outcome [2] | Potency [4] | Potency [6] | Potency [7] | Potency [8] | Potency [9] | Potency [10] | Potency [11] | Potency [12] | Potency [13] | Potency [14] | Potency [15] | Potency [16]

Nc1ncn[nH]1
inactive: Potency [1] | outcome [2] | Potency [3] | Potency [6] | Potency [17] | Potency [7] | Potency [8] | Potency [9] | Potency [18] | Potency [19] | max response [20] -0.91% and 1.15% | Potency [10] | Potency [11] | Potency [12] | Potency [13] | Potency [14] | Potency [15] | Potency [16]

S=c1[nH]c2ccccc2[nH]1
inactive: outcome [2] | Potency [3] | Potency [4] | activity change, positive = activation ([5]; at 92.4 µM (top of the series)) -4.19% and 0.256% | Potency [6] | Potency [17] | Potency [7] | Potency [8] | Potency [9] | Potency [18] | Potency [19] | max response [20] 4.47% and 4.64% | Potency [10] | Potency [12] | Potency [15]
inactive and 21.9 µM (active): Potency [11] | Potency [13] | Potency [14]

Clc1ccc(C(Cl)(Cl)Cl)cc1
inactive: outcome [2] | Potency [3] | Potency [4] | activity change, positive = activation ([5]; at 92.4 µM (top of the series)) -5.48% and 0.497% | Potency [6] | Potency [17] | Potency [7] | Potency [8] | Potency [9] | Potency [18] | Potency [19] | max response [20] -12.2% and -12.9% | Potency [10] | Potency [11] | Potency [12] | Potency [13] | Potency [14] | Potency [15]

CCC[CH2][Sn]([Cl])([Cl])[CH2]CCC
active: Potency [1] 1.28 µM and 1.27 µM | Potency [3] 11.4 µM and 25.3 µM | Potency [4] 155 nM and 172 nM | Potency [6] 313 nM and 219 nM | Potency [17] 99 nM and 123 nM | Potency [8] 198 nM and 138 nM | Potency [9] 351 nM and 490 nM | Potency [18] 198 nM and 174 nM | Potency [19] 7.86 µM and 8.71 µM | Potency [20] 88.2 nM and 110 nM | Potency [10] 556 nM and 2.19 µM | Potency [11] 2.22 µM and 1.74 µM | Potency [12] 222 nM and 155 nM | Potency [13] 442 nM and 436 nM | Potency [14] 313 nM and 309 nM | Potency [16] 442 nM and 1.38 µM
inactive: activity change, positive = activation ([5]; at 92.4 µM (top of the series)) -84.1% and -80% | Potency [7] | Potency [15]

CCC/C=N/O
inactive: Potency [1] | outcome [2] | Potency [3] | Potency [6] | Potency [17] | Potency [7] | Potency [9] | Potency [18] | Potency [19] | max response [20] -8.66% and 0.163% | Potency [10] | Potency [11] | Potency [12] | Potency [13] | Potency [14] | Potency [15] | Potency [16]

COP(=S)(OC)Oc1ccc(S(=O)(=O)N(C)C)cc1
inactive: outcome [2] | Potency [3] | Potency [4] | activity change, positive = activation ([5]; at 42.5 µM (top of the series)) -5.44% | activity change, positive = activation ([5]; at 92.4 µM (top of the series)) -12.4% | Potency [6] | Potency [17] | Potency [7] | Potency [8] | Potency [9] | Potency [18] | Potency [19] | max response [20] -18.5% and -16.7% | Potency [10] | Potency [11] | Potency [12] | Potency [13] | Potency [14] | Potency [15] | Potency [16]

CCCCCCCCCC(CC)c1ccc(S(=O)(=O)O)cc1 (centres undefined)
39.3 µM (active) and inactive: Potency [17]
active: Potency [20] 44.1 µM | Potency [11] 49 µM and 16.9 µM and 42 µM | Potency [13] 54.9 µM and 21.3 µM and 38.9 µM | Potency [14] 21.3 µM and 38.9 µM
inactive: Potency [1] | outcome [2] | Potency [6] | Potency [7] | Potency [8] | Potency [18] | Potency [19] | max response [20] -25.5% and -23.7% and -24.7% | Potency [12] | Potency [15]

C[C@]12CC[C@H]3[C@@H](CCC4=CC(=O)CC[C@@H]43)[C@@H]1CC[C@@H]2O
active: Potency [1] 99.8 µM
inactive: outcome [2] | Potency [3] | Potency [6] | Potency [17] | Potency [8] | Potency [9] | Potency [18] | Potency [19] | max response [20] -22.5% | Potency [10] | Potency [11] | Potency [12] | Potency [13] | Potency [14] | Potency [15] | Potency [16]

O=C(O)CF
inactive and 19.5 µM (active): Potency [13] | Potency [14]
inactive: Potency [1] | outcome [2] | Potency [3] | Potency [6] | Potency [17] | Potency [9] | Potency [18] | Potency [19] | max response [20] 2.85% and 14% | Potency [10] | Potency [11] | Potency [12] | Potency [15] | Potency [16]

[Cl-].[Cl-].[Cl-].[Fe+3]
inactive: Potency [1] | outcome [2] | Potency [3] | Potency [6] | Potency [17] | Potency [8] | Potency [9] | Potency [18] | Potency [19] | max response [20] 0.374% | Potency [10] | Potency [11] | Potency [12] | Potency [13] | Potency [14] | Potency [15] | Potency [16]

c1ccc2c(c1)Nc1ccccc1S2
inactive: outcome [2] | Potency [3] | Potency [4] | activity change, positive = activation ([5]; at 42.5 µM (top of the series)) -0.479% | activity change, positive = activation ([5]; at 92.4 µM (top of the series)) -21.3% | Potency [6] | Potency [7] | Potency [9] | Potency [19] | Potency [10] | Potency [11] | Potency [12] | Potency [13] | Potency [14] | Potency [16]
active: Potency [17] 11 µM and 13.4 µM | Potency [18] 6.92 µM and 12 µM | Potency [20] 14.3 µM and 13.4 µM
